Bioassay records: PubChem BioAssay, National Center for Advancing Translational Sciences (NCATS)
Hits are enriched below; roughly 1.8% of the tested compounds scored in any of these assays.
GLP-1R inv ag: inverse agonists of human GLP-1 receptor. P43220. HEK293 GLP-1R CRE-luciferase, luminescence, 24 h; GLP-1R form is constitutively active. Potency, µM (doses to about 38.3 µM), most hits filed as inhibitors. 1.6% of 410,000 active; further: nearly all actives have a fitted effect of over 55% in size
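Assay principle: reduced luminescence from a cAMP-responsive reporter in HEK293 cells co-expressing a constitutively active GLP-1R. Conditions: 24 hr compound incubation, 37 deg C, 5% CO2.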
HEK293 tox: cytotoxicity counter-screen for GLP-1 receptor inverse agonists. AID 624418. Potency, µM (highest dose often 38.3 µM), most hits filed as inhibitors. HEK293 cAMP-luciferase reporter cells, luminescence, 24 h. 0.13% of 410,000 active;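 further: loss of luciferase light is scored as toxicity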
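1536-well qHTS counterscreen of the MLSMR; 200 cells/uL, 12 h pre-incubation, 23 nL cpd, 24 h at 37 deg C 5% CO2, luciferase detection reagent, 12 min RT, luminescence. Inhibition = undesired.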
GLP1R ag: GLP-1 receptor (human) agonism; P43220; HEK293 GLP-1R CRE-luciferase, luminescence, 4-6 h; cells express a hypersensitive GLP-1R form; Potency, µM (series often up to 45.6 µM), usual class: activators; 0.007% of 380,000 active
TRPML1 blocker: blocks the human TRPML1 channel | 0.02% of 390,000 active | AID 624415 | activity change, negative = inhibition, % (no concentration beside the values) | TRPML1-inducible cells, Ca2+ dye fluorescence, FDSS; hits give low values; inhibition of EC80 agonist-evoked calcium signal; in the data active means activity change below about -50%; inconclusive means between about -30% and that limit;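 further: stimulus is agonist 54-4 at its EC80 concentration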
Target sequence (Q9GZU1 whole entry, looked up): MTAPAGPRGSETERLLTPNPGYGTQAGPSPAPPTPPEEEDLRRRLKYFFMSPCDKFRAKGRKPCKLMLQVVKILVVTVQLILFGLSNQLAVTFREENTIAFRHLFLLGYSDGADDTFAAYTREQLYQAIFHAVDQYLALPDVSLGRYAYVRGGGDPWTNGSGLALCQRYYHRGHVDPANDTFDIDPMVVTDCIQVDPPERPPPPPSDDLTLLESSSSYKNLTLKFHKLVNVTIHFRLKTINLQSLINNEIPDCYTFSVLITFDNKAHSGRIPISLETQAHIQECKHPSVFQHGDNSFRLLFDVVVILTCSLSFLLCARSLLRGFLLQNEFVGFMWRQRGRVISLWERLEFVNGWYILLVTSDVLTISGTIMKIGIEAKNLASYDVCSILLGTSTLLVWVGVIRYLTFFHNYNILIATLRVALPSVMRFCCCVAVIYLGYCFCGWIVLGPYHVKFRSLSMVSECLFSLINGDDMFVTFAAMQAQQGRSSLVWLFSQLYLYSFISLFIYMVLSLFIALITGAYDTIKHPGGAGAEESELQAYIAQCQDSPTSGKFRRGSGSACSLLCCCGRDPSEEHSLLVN
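Calcium fluorescence in TRPML1-DL cells induced overnight with Tet: a 110 s read after compound pin addition, then a 110 s antagonist read after challenge with 54-4 at 4 uM final (EC80).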
TRPML1 ag: activates the human TRPML1 channel; Q9GZU1; TRPML1-expressing cells, Ca2+ dye fluorescence, FDSS; activation, % (no concentration beside the values); 0.12% of 410,000 active; AID 624414; in the data active means activation above about 50%; inconclusive means mostly about 30% to 49%
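Kinetic FDSS Ca2+ read in Tet-induced TRPML1-DL cells (ABD Ca8 dye plus quencher, 45-90 min RT loading): baseline, then compound, then 110 s agonist window; EC80 agonist 54-4 at 4uM final added afterwards for a 110 s antagonist window.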
Numbers stand for hits. Unless noted, the call rests on the fitted dose curve; in most records, active means well fitted curve in the direction sought with a large enough effect; inconclusive means small, poorly fitted or top-dose-only effect, or another doubt; inactive means no such curve, though single readings can be large; an effect the other way counts as inactive or inconclusive.

How did Cc1ccc(/C=C(\C#N)C(=O)Nc2cccc(Br)c2)o1 do in these assays?
GLP-1R inv ag: inactive; HEK293 tox: inactive; TRPML1 blocker: inactive; TRPML1 ag: inactive

What do the screens show for `CC(OC(=O)c1ccccc1OCC(=O)Nc1ccc(Br)cc1)C(=O)NC1CCCC1` (configuration not stated)?
TRPML1 ag: inactive

How did CCn1c2ccccc2c2cc(NC(=O)N3CCCCC3)ccc21 do in these assays?
GLP-1R inv ag: 10µM; HEK293 tox: inactive; GLP1R ag: inactive; TRPML1 blocker: inactive; TRPML1 ag: inactive

Results for COc1ccccc1OCCn1cc(C(=O)c2ccco2)c2ccccc21 ?
GLP-1R inv ag: 13µM; HEK293 tox: inactive; GLP1R ag: inactive; TRPML1 blocker: inactive; TRPML1 ag: inactive

How did CC(=O)Nc1nonc1-c1nnc(SCC(=O)Nc2cccc(F)c2)n1-c1ccccc1 do in these assays?
GLP-1R inv ag: inactive; HEK293 tox: inactive; TRPML1 blocker: inactive; TRPML1 ag: inactive

Results for COC(=O)c1ccc2nc(-c3cccc(N)c3)cn2c1 ?
GLP-1R inv ag: 5.62µM; HEK293 tox: inactive; GLP1R ag: inactive; TRPML1 blocker: inactive; TRPML1 ag: inactive

How did NC(=O)c1c(NC(=O)c2noc3c2CCCC3)sc2c1CCCC2 do in these assays?
GLP-1R inv ag: inactive; HEK293 tox: inactive; TRPML1 blocker: inactive; TRPML1 ag: inactive

Results for O=C(NCCC1=CCCCC1)c1ccc2c(=O)n3nc(Nc4ccccc4)sc3nc2c1 ?
GLP-1R inv ag: inactive; HEK293 tox: inactive; TRPML1 blocker: inactive; TRPML1 ag: inactive

How did Cc1sc2nc(C3CC3)nc(N3CCN(C(=O)c4ccccc4F)CC3)c2c1C do in these assays?
GLP-1R inv ag: inconclusive; HEK293 tox: inactive; GLP1R ag: inactive; TRPML1 blocker: inactive; TRPML1 ag: inactive

Results for Cc1cc(O)c(C(C)C)cc1NC(=O)Nc1cccc2ccccc12 ?
GLP-1R inv ag: 6.3µM; HEK293 tox: inactive; GLP1R ag: inactive; TRPML1 blocker: inactive; TRPML1 ag: inactive

Results for Cc1ccn2c(=O)cc(COc3cccc(NC(=O)Nc4cccc(Cl)c4C)c3)nc2c1 ?
GLP-1R inv ag: inactive; HEK293 tox: inactive; TRPML1 blocker: inactive; TRPML1 ag: inactive

Results for CCOC(=O)c1c(NC(=O)CSc2nnc(-c3c[nH]c4ccccc34)n2CCOC)sc2c1CCCC2 ?
GLP-1R inv ag: 11µM; HEK293 tox: inactive; GLP1R ag: inactive; TRPML1 blocker: inactive; TRPML1 ag: inactive

Results for Oc1c(C(Nc2cccnc2)c2ccccc2F)ccc2cccnc12 (configuration not stated) ?
TRPML1 ag: inactive

What do the screens show for `CCN1C(=O)c2ccccc2C1Nc1cccc(OCCN2CCCCC2)c1` (configuration not stated)?
GLP1R ag: inactive

How did Cc1ccc(OCc2nc(-c3ccccn3)n[nH]2)cc1 do in these assays?
GLP-1R inv ag: inconclusive; HEK293 tox: 2.51µM; GLP1R ag: inactive; TRPML1 blocker: inactive; TRPML1 ag: inactive

What do the screens show for `C#CC(=O)N(c1cc(OC)ccc1OC)C(C(=O)NC1CCCC1)c1cccs1` (configuration not stated)?
GLP-1R inv ag: 7.9µM; HEK293 tox: 5µM; GLP1R ag: inactive; TRPML1 blocker: inactive; TRPML1 ag: inactive

How did CC[C@@H](C)[C@H](CN[C@H](CNC)C(C)C)NC[C@@H](C)c1ccc(CC(C)C)cc1 do in these assays?
GLP-1R inv ag: inconclusive; HEK293 tox: 11µM; GLP1R ag: inactive; TRPML1 blocker: inactive; TRPML1 ag: inactive

How did CCCCC[C@@H](C)N1C[C@@H](COCc2ccccc2)Oc2cc(N3CC[C@@H](O)C3)ccc2S1(=O)=O do in these assays?
GLP-1R inv ag: 14µM; HEK293 tox: inactive; GLP1R ag: inactive; TRPML1 ag: inactive

Results for CCc1cnc2c(c1SCCC(C)C)c(=O)n(C)c(=O)n2C ?
GLP-1R inv ag: inactive; HEK293 tox: inactive; TRPML1 blocker: inactive; TRPML1 ag: inactive

How did Cc1ccc(F)cc1NC(=O)N1CCN(C2c3ccccc3-c3ccccc32)CC1 do in these assays?
GLP-1R inv ag: 12.6µM; HEK293 tox: inactive; GLP1R ag: inactive; TRPML1 blocker: inactive; TRPML1 ag: inactive

Results for COc1ccc2[nH]cc(CCN=C(NC(=O)c3ccccc3F)Nc3nc(C)cc(C)n3)c2c1 ?
GLP-1R inv ag: inconclusive; HEK293 tox: inactive; GLP1R ag: inactive; TRPML1 blocker: inactive; TRPML1 ag: inactive

How did CC(Oc1ccccc1)C(=O)N1CCN(S(=O)(=O)c2ccc(OC(F)(F)F)cc2)CC1 (configuration not stated) do in these assays?
GLP-1R inv ag: inactive; HEK293 tox: inactive; GLP1R ag: inactive; TRPML1 blocker: inactive; TRPML1 ag: inactive

What do the screens show for `COc1ccc(-n2cnc3cc(C(=O)NCCC4=CCCCC4)ccc32)cc1`?
GLP-1R inv ag: inconclusive; HEK293 tox: inactive; TRPML1 blocker: inactive; TRPML1 ag: inactive

What do the screens show for `Cc1ccc(C)c(NC(=S)c2ccc3ccccc3n2)c1`?
GLP-1R inv ag: 5.62µM; HEK293 tox: 2.82µM; GLP1R ag: inactive; TRPML1 blocker: inactive; TRPML1 ag: inactive

What do the screens show for `CCCOc1cc(C)c(Cl)cc1S(=O)(=O)N(CC)CC`?
GLP-1R inv ag: 2.5µM; HEK293 tox: inactive; GLP1R ag: inactive; TRPML1 blocker: inactive; TRPML1 ag: inactive

How did NC(=S)NN=C1CCC(C2CCCCC2)CC1 (configuration not stated) do in these assays?
GLP-1R inv ag: 2.24µM; HEK293 tox: inconclusive; GLP1R ag: inactive; TRPML1 blocker: inactive; TRPML1 ag: inactive

How did Cn1ncc(Br)c1C(=O)NC12CC3CC(CC(C3)C1)C2 do in these assays?
GLP-1R inv ag: 10µM; HEK293 tox: inactive; GLP1R ag: inactive; TRPML1 blocker: inactive; TRPML1 ag: inactive

What do the screens show for `CCNc1nc(OC)nc(Oc2ccc(=O)[nH]n2)n1`?
GLP-1R inv ag: inactive; HEK293 tox: inactive; GLP1R ag: inactive; TRPML1 blocker: inactive; TRPML1 ag: inactive

How did O=C(Nc1c(C(=O)O)oc2ccccc12)c1ccc(C(F)(F)F)cc1 do in these assays?
GLP-1R inv ag: inactive; HEK293 tox: inactive; TRPML1 blocker: inactive; TRPML1 ag: inactive

How did O=C(c1ccccc1)c1c2c(cc3sc4ccccc4[n+]13)-c1cccc3cccc-2c13 do in these assays?
GLP-1R inv ag: inactive; HEK293 tox: inconclusive; GLP1R ag: inactive; TRPML1 blocker: inactive; TRPML1 ag: 54.0

What do the screens show for `COc1cccc(C(=O)Nc2nnc(S(=O)(=O)N3CCCc4ccccc43)s2)c1`?
GLP-1R inv ag: inconclusive; HEK293 tox: inactive; TRPML1 blocker: inactive; TRPML1 ag: inactive
